# According to PubChem BioAssay (EPA / NIEHS):
# Results filed as inconclusive are left out. The source made the active and inactive calls. Rule for the calls: active = hit-call score of the fitted dose curve at least 0.9, where 1 is the maximum; inconclusive = response in the unintended direction; inactive = score below 0.9.
# Target: Bile acid receptor (Homo sapiens) (UniProt Q96RI1)
# Assay: ATG_FXR_TRANS: Attagene TRANS-FACTORIAL HepG2 Assay for Farnesoid X Receptor (FXR) (AID 2282979);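 note: hits raise reporter mRNA above DMSO so AC50 marks FXR activation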
# Details: HepG2 Attagene TRANS FXR-GAL4 reporter transcription
# Summary of the method: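 HepG2 cells were transiently transfected with GAL4-UAS reporters driven by chimeric NR-Gal4 proteins and dosed for 24 h. Reporter mRNA was quantified by RT-PCR, fluorescent labelling, HpaI digestion and capillary electrophoresis, with gain of signal scored versus DMSO.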
# Sequence of Bile acid receptor (Homo sapiens) (Q96RI1 whole entry, looked up): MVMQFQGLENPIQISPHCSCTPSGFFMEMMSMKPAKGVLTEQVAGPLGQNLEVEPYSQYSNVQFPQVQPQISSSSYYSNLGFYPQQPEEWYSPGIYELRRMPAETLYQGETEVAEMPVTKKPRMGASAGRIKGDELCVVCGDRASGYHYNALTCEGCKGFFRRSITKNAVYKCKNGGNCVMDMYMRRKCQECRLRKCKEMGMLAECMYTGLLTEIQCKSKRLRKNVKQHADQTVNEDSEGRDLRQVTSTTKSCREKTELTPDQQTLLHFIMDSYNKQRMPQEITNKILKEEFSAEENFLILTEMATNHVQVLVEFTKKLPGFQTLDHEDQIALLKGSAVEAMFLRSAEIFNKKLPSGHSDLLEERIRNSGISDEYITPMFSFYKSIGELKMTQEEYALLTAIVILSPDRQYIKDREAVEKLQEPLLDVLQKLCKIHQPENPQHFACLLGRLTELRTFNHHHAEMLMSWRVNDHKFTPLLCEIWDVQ
row,SMILES,outcome
1,CCC(C)n1c(=O)[nH]c(C)c(Br)c1=O (configuration not stated),inactive
2,COc1cc(OC)nc(NC(=O)NS(=O)(=O)c2ncccc2OCC(F)(F)F)n1,inactive
3,CN=C=S,inactive
4,CC1(C)C(C(=O)OC(C#N)c2cccc(Oc3ccccc3)c2)C1(C)C (configuration not stated),inactive
5,COP(=S)(OC)Oc1ccc([N+](=O)[O-])c(C)c1,inactive
6,COCC(=O)N(c1c(C)cccc1C)C(C)C(=O)OC (configuration not stated),inactive
7,CCCCOCN(C(=O)CCl)c1c(CC)cccc1CC,inactive

# Target: Oxysterols receptor LXR-beta (Homo sapiens) (UniProt P55055)
# Assay: ATG_LXRb_TRANS: Attagene TRANS-FACTORIAL HepG2 Assay for human Liver X Receptor beta (LXRb) (AID 2282981)
# Details: HepG2 Attagene TRANS GAL4-LXRb reporter, mRNA
# Summary of the method: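 After 24 h of chemical treatment, transfected HepG2 cells yield total RNA; reporter cDNA is PCR-amplified, FAM-labelled, HpaI-cut and run on capillary electrophoresis. Signal reflects chimeric LXRb-Gal4 activity on GAL4-UAS reporters.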
# Sequence of Oxysterols receptor LXR-beta (Homo sapiens) (P55055 whole entry, looked up): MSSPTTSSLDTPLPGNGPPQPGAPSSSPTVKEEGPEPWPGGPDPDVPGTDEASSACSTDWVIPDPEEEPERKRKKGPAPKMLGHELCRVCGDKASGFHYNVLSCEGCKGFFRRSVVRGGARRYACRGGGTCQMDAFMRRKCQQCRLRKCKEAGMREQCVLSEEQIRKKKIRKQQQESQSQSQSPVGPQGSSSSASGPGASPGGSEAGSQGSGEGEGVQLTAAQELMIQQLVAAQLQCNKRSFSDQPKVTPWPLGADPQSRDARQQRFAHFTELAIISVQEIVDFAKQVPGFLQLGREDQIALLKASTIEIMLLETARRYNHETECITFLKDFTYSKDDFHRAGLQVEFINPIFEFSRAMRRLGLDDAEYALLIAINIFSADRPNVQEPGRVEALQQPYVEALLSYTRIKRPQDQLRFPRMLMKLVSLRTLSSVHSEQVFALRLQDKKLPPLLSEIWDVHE
SMILES,outcome,AC50
COC(=O)c1c(C(F)F)nc(C(F)(F)F)c(C2=NCCS2)c1CC(C)C,inactive,
COC(=O)N(C(=O)N1CO[C@@]2(C(=O)OC)Cc3cc(Cl)ccc3C2=N1)c1ccc(OC(F)(F)F)cc1,inactive,
CS(=O)(=O)c1cc(C(F)(F)F)ccc1C(=O)c1cnoc1C1CC1,inactive,
COC(=O)NS(=O)(=O)c1ccc(N)cc1,inactive,
C=CCOC(=O)C(C)(C)OC(=O)c1cc(-n2c(=O)cc(C(F)(F)F)n(C)c2=O)ccc1Cl,inactive,
COP(=S)(OC)SCn1nnc2ccccc2c1=O,inactive,
CC(C)NC(=O)N1CC(=O)N(c2cc(Cl)cc(Cl)c2)C1=O,inactive,
CC(C)N1C(=O)c2ccccc2NS1(=O)=O,,50 µM (active)
COP(=O)(OC)O/C(C)=C/C(=O)N(C)C,inactive,
CCCCC(C#N)(Cn1cncn1)c1ccc(Cl)cc1 (configuration not stated),inactive,
N#CN=C1SCCN1Cc1ccc(Cl)nc1,inactive,
CCC(C)n1c(=O)[nH]c(C)c(Br)c1=O (configuration not stated),inactive,
COc1cc(OC)nc(NC(=O)NS(=O)(=O)c2ncccc2OCC(F)(F)F)n1,inactive,
O=C(Nc1ccccc1-c1ccc(Cl)cc1)c1cccnc1Cl,inactive,
CN=C=S,inactive,
COc1ccc(-c2ccccc2)cc1NNC(=O)OC(C)C,inactive,
CCOc1nc(C(Cl)(Cl)Cl)ns1,inactive,
CC1(C)C(C(=O)OC(C#N)c2cccc(Oc3ccccc3)c2)C1(C)C (configuration not stated),inactive,
COP(=S)(OC)Oc1ccc([N+](=O)[O-])c(C)c1,inactive,
CC1(C)CCC(=Cc2ccc(Cl)cc2)C1(O)Cn1cncn1 (configuration not stated),inactive,
Cc1cc(C)nc(Nc2ccccc2)n1,inactive,
CC(C)Oc1cccc(NC(=O)c2ccccc2C(F)(F)F)c1,inactive,
COCC(=O)N(c1c(C)cccc1C)C(C)C(=O)OC (configuration not stated),inactive,
O=C1C2CC=CCC2C(=O)N1SC(Cl)(Cl)Cl (configuration not stated),inactive,
N#Cc1c[nH]cc1-c1cccc2c1OC(F)(F)O2,inactive,
CCOC(=O)C(C)OC(=O)c1cc(Oc2ccc(C(F)(F)F)cc2Cl)ccc1[N+](=O)[O-] (configuration not stated),inactive,
N#Cc1c(Cl)cccc1Cl,inactive,
CCCCOCN(C(=O)CCl)c1c(CC)cccc1CC,inactive,
CCNC(=O)NC(=O)C(C#N)=NOC,inactive,
Nc1c(Cl)c(F)nc(OCC(=O)O)c1Cl,inactive,
